# Reference: PubChem BioAssay (NCATS)
# Results filed as inconclusive are left out. Values without a mark were called inactive. The call rests on the fitted dose curve; in most records, active means well fitted curve in either direction with a large enough effect (not every such curve was filed as active); inconclusive means small, poorly fitted or top-dose-only effect, or another doubt; inactive means flat fitted curve, though single readings scatter.
# Target: Mitogen-activated protein kinase 10 (Mus musculus) (UniProt Q61831)
# Test: JNK3 AlphaScreen Assay (AID 530);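 further: kinase came from lysate of stimulated human HepG2 cells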
# Conditions: JNK3 lysate, c-Jun phosphorylation; series mostly up to 57.1 µM; activity change, negative = inhibition: at the top concentration
# Text: NIH Chemical Genomics Center [NCGC]
# NIH Molecular Libraries Screening Centers Network [MLSCN]
# The c-jun N-terminal kinase (JNK) family are serine/threonine protein kinases that phosphorylate c-jun, a component of the transcription factor […] (AP-1). JNK kinases are members of the mitogen-activated protein kinase family including the extracellular regulated kinases and p38 kinases. Three JNK genes (JNK 1, 2, and 3) have been identified in humans so far. JNK1 and JNK2 have a broad distribution and JNK3 is primarily found in neuronal tissues and cardiac myocytes.
# JNK3 has been under consideration as a target for the treatment of neurodegenerative disorders. […] JNK pathway is also involved in pathological process in a mouse model of Parkinson's disease (Xia et al., 2001).
# Given these potential tissue distributions and links to neuroprotection, JNK3 inhibitors should provide useful investigational tools to study the role of this kinase in several diseases including, arthritis, stroke, myocardial infarction, ischemic injury and Parkinson's disease.
# A homogeneous AlphaScreen is developed to measure the activity of JNK3. AlphaScreen is a two bead-based proximity-dependent chemical energy transfer luminescent assay platform. The phosphorylation of a biotinylated c-jun substrate by JNK3 can be detected with an antibody raised against phosphorylated c-jun. This process brings streptavidin donor beads and Protein-A acceptor beads to within a proximity range of <200 nm, and subsequently lead a chemical luminescent reaction upon exciting donor beads with 680 nm laser excitation light. Inhibition of JNK3 activity by small molecules and subsequent decrease in the antibody binding to biotinylated c-jun could attenuate or abolish this chemical luminescent reaction.
# Yang DD, Kuan CY, Whitmarsh AJ, Rincon M, Zheng TS, Davis RJ, Rakic P and Flavell RA (1997) Absence of excitotoxicity-induced apoptosis in the hippocampus of mice lacking the Jnk3 gene. Nature 389:865-870. [PMID: 9349820]
# Herdegen T, Claret FX, Kallunki T, Martin-Villalba A, Winter C, Hunter T, and Karin M (1998) Lasting N-terminal phosphorylation of c-Jun and activation of c-Jun N-terminal kinases after neuronal injury. J.Neurosci. 18:5124-5135. [PMID: 9651196]
# Xia XG, Harding T, Weller M, Bieneman A, Uney JB and Schulz JB (2001) Gene transfer of the JNK interacting protein-1 protects dopaminergic neurons in the MPTP model of Parkinson's disease. Proc.Natl.Acad.Sci.U.S.A. 98:10433-10438.
# NCGC Assay Protocol Summary:
# GST-cJun (1-79) (Stratagene, La Jolla CA, #205145) was biotnylated by PerkinElmer (PerkinElmer-BioSignalInc. Montreal, Canada) and was detectable by the streptavidin Donor beads. Anti-(phospho)cJun (Ser73) antibody was from UpState (Charlottesvilles, VA, #06-659). JNK3-containing lysates were generated from HepG2 cells and pre-activated by interleukin1-beta and tumor necrosis factor alpha. All reagents were stored at -20 C before using. Phosphorylated biotinylated-GST-cJun was recognized by Anti-(phospho)cJun (Ser73) antibody and this process brings acceptor and donor beads together. Therefore JNK3 phosphorylation of cJun can be measured by Alpha reading by EnVision (PerkinElmer, Boston, MA).
# The composition of kinase buffer was (in mM) 20 tris- HCl (pH 7.6) 10 MgCl2, 1 DTT, and 0.1 Na3VO4 and 0.01% Tween-20. Beads were diluted in detection buffer containing (in mM) 20 tris-HCl (pH 7.7), 20 NaCl and 80 EDTA and 0.3% BSA. The assay was performed at room temperature. All compounds were screened as titrations from 0.6 nM to 46 uM final concentration. The assay was performed in 1536-well format (white solid bottom and untreated) as follows:
# Sequence,Parameter,Value,Description
# 1,Reagent,3 uL,Biotin-GST-cJun, Anti-(phospho)cJun and pre-activated JNK3-containing lysates
# 2,Compound,23 nL,Final concentration was 0.6nM to 46uM
# 3,Time,15 minutes,Room Temperature
# 4,Reagent,1 uL,ATP final concentration 10uM
# 6,Reagent,0.5 uL,2ng/well bead mixture
# […]
# On the % scale 0 is the no-effect control and ±100 the full control effect.
row,SMILES,"activity change, negative = inhibition [%]"
1,CC(C)NC(=O)N1CCCC2(CCN(C(=O)c3cc(C(F)(F)F)cc(C(F)(F)F)c3)CC2)C1,-6
2,N#CCCn1c(=O)c(-c2cc(F)cc(F)c2)nc2cnc(OCc3ccccc3)nc21,-6.11
3,CN(C)C(=O)c1ccc(-c2cc(Nc3ccccc3)ncn2)cc1,-3.79
4,CC(=O)N1CCC2(CC1)CCN(C(=O)Nc1cccc(F)c1)CC2,-1.9
5,CN(C)C(=O)c1ccc(-c2cncnc2N2CCNCC2)cc1,1.37
6,COc1ccc(NC(=O)N2CC3(CCN(C(=O)c4c(C)noc4C)CC3)C2)cc1,-4.3
7,O=c1c(CCc2ccccc2)nc2cnc(N3CCNCC3)nc2n1Cc1ccc(F)cc1,-9.78
8,Cc1noc(C)c1-c1ccc2ncnc(NCc3cccnc3)c2c1,-6.64
9,Cn1cccc1C(=O)N1CCC[C@@]2(CCN(Cc3cc(C(F)(F)F)cc(C(F)(F)F)c3)C2)C1,-19.4
10,COCCn1c(=O)c(CCc2ccccc2)nc2cnc(N3CCNCC3)nc21,-1.04
11,COCCn1c(=O)c(-c2ccc(OC)cc2)nc2cnc(N3CCNCC3)nc21,3.9
12,CN(C)c1ncc2nc(-c3cc(F)cc(F)c3)c(=O)n(C[C@H]3CCCO3)c2n1,7.9
13,COc1ccc(CNc2cc(-c3cccc(C#N)c3)ncn2)c(OC)c1,10.4
14,CN(C)C(=O)c1ccc(-c2nc(NC3CCNCC3)c3ccccc3n2)cc1,2.8
15,O=c1c(-c2cc(F)cc(F)c2)nc2cnc(N3CCOCC3)nc2n1Cc1cccs1,3.62
16,COc1cccc(Cn2c(=O)c(-c3ccc(F)cc3)nc3cnc(N(C)C)nc32)c1,12.5
17,COc1ccc2[nH]cc(CCNc3cc(-c4ccccc4C(F)(F)F)ncn3)c2c1,-20.2
18,CN1CCN(c2cc(-c3ccccc3C(F)(F)F)ncn2)CC1,4.2
19,Cc1nc(NCc2ccccc2)c2nc(-c3ccccc3)n(CCCN3CCOCC3)c2n1,-12.6
20,CC(C)CN1CC[C@@]2(CCCN(S(=O)(=O)c3ccccc3)C2)C1,-5.62

row,SMILES,"activity change, negative = inhibition [%]"
1,O=C(c1ccco1)N1CCC[C@@]2(CCN(c3ccccc3)C2)C1,-24.7
2,Cc1noc(C)c1-c1cc(N(C)C)ncn1,8.58
3,FC(F)(F)c1ccccc1-c1nccc(N2CCNCC2)n1,-4.01
4,COCCNc1ncnc2ccc(-c3cccc(NS(C)(=O)=O)c3)cc12,-2.94
5,Cc1nc(NCCO)c2nc(-c3ccccc3)n(CC3CCN(C)CC3)c2n1,0.493
6,CCCn1c(-c2ccc(F)cc2)nc2c(NCCN3CCCC3)nc(C)nc21,-6.67
7,CCCn1c(C)nc2c(NCCCCN(CC)CC)nc(C)nc21,4.99
8,CCCn1c(-c2ccc(F)cc2)nc2c(NCCCCN(C)C)nc(C)nc21,-1.67
9,CCNc1ncc2nc(CCc3ccccc3)c(=O)n(CCOC)c2n1,5.26
10,O=c1cnc2cnc(N3CCOCC3)nc2n1CCc1ccccc1,2.05
11,Cc1cccc(CNc2ncnc3ccc(-c4ccc5c(c4)OCO5)cc23)c1,-1.04
12,CCN1CCCC1Cn1c(-c2ccccc2)nc2c(N(CCOC)CCOC)nc(C)nc21 (stereo not given),-2.55
13,COc1ncc2nc(-c3ccc(F)cc3)c(=O)n(C3CC3)c2n1,1.04
14,CCNc1ncc2nc(-c3ccc(OC)cc3)c(=O)n(C[C@H]3CCCO3)c2n1,6.87
15,CCCn1c(C)nc2c(N(CCN(C)C)Cc3ccccc3)nc(C)nc21,-6.51
16,O=C(Nc1cccc(F)c1)N1CCC2(CC1)CCN(C(=O)c1csnn1)CC2,-6.74
17,O=c1c(CCc2ccccc2)nc2cnc(N3CCNCC3)nc2n1CCc1ccccc1,-0.268
18,CC(=O)NCCNc1cc(-c2ccccc2C(F)(F)F)ncn1,1.83
19,CCCn1c(C)nc2c(NCCN3CCCCC3)nc(C)nc21,2.07
20,Cc1noc(C)c1-c1cc(Nc2ccc(F)cc2)ncn1,0.0306
